Source: PubChem
RecA intein inh – inhibitors of M. tuberculosis RecA intein splicing. P9WHJ3. cell-free RecA intein splicing, fluorescence. inhibition, % (no concentration beside the values). actives 0.75% (n = 290,000); in the data active = inhibition above about 30%
Target sequence (P9WHJ3 whole entry, looked up): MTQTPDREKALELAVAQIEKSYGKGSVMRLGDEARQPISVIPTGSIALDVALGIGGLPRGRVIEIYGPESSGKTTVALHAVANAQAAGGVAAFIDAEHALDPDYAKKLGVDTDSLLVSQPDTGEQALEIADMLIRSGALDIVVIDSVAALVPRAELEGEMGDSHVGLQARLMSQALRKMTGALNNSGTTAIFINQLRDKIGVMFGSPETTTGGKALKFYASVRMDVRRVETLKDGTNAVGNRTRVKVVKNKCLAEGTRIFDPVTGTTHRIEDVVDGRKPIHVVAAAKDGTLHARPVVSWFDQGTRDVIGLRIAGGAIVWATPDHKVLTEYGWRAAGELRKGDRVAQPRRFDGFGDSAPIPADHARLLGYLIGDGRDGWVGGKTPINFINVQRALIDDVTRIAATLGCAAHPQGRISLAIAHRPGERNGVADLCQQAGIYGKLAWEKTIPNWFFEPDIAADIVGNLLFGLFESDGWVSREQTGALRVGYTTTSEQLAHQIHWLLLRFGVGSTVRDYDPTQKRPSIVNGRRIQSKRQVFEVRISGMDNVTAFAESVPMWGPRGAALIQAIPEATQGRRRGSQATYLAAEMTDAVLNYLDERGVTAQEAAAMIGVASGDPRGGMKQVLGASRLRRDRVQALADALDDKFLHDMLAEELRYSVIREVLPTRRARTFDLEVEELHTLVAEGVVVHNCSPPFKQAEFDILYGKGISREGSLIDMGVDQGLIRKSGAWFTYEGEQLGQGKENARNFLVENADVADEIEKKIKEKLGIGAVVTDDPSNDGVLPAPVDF
Mtb FBA inh – inhibits M. tuberculosis FBA enzyme | P9WQA3 | inhibition, % at 1 µM | actives 2.3% (n = 360,000) | purified M. tuberculosis FBA, fluorescence read-out | AID 588726; in the data active = inhibition above about 27%
DUSP3 inh – blocks human VHR1 dual specificity phosphatase; P51452; recombinant VHR phosphatase, pNPP absorbance; inhibition, % at 13.3 µM; actives 0.52% (n = 290,000); AID 1654; in the data active = inhibition above about 50%
CCHFV vOTU inh – blocks the CCHF virus ovarian tumor domain protease; CCHFV vOTU protease, Pep-AMC fluorescence; inhibition, % at 11.5 µM; actives 0.55% (n = 370,000)
GDH-TPI counter-1 – GDH-TPI coupled enzyme inhibition counter-screen. GDH-TPI coupled enzyme counterscreen, NADH absorbance. inhibition, % at 4.8 µM. actives 1.2% (n = 360,000). AID 588335
3CLpro inhibitor – SARS-CoV 3CLpro protease inhibition. P0C6X7. recombinant SARS-CoV 3CLpro, quenched FRET peptide cleavage. AID 1706. actives 0.14% (n = 290,000). inhibition, % at 6 µM; in the data active = inhibition above about 12%
Mtb FBA inh conf – confirmation of M. tuberculosis fructose-bisphosphate aldolase inhibitors | AID 651616 | shares compounds with Mtb FBA inh | purified M. tuberculosis FBA, fluorescence read-out | actives 78% (n = 5,600) | inhibition, % at 1 µM; in the data active = inhibition above about 27%
GDH-TPI counter-2 – inhibits GDH-TPI coupling enzymes, flagging Mtb FBA hits; shares compounds with Mtb FBA inh; GDH-TPI coupled enzyme counterscreen, fluorescence; inhibition, % at 1 µM; actives 81% (n = 5,600); AID 652141; in the data active = inhibition above about 10%
GDH-TPI DR – counter-screen for M. tuberculosis FBA inhibitors: GDH-TPI dose response | GDH-TPI coupled enzyme assay, fluorescence, artifact counterscreen | shares compounds with Mtb FBA inh | actives 79% (n = 170) | IC50, µM; call rule not given here
Large screens that a line does not name were inactive (follow-up assays come after a bar, where shown). Rows were chosen to be rich in hits. Some 4.7% of all compounds tested hit in one or more screens of this group. Cut-off read from the data, not from the text of the source, unless noted: active = inhibition above about 30%; inactive = the rest.

CCOc1ccc(NC(=O)C/C(C)=N/NC(=O)COc2ccc(Br)cc2C)cc1	none
O=S(=O)(NCc1ccccc1)c1ccc(-c2cnc(C3CC3)o2)cc1	Mtb FBA inh 27.2 | Mtb FBA inh conf active | GDH-TPI counter-2 157.7
Cc1nc2ccccc2c(=O)n1CCCN1CCOCC1	none
Cc1nc(N2CCC(C)CC2)c2c(C)c(C(=O)Nc3ccc(C(F)(F)F)cc3)sc2n1	Mtb FBA inh 33.9 | Mtb FBA inh conf inactive | GDH-TPI counter-2 inactive
CCOc1ccc(C(C(=O)NCC2CCCO2)N(C(=O)c2snc(C(N)=O)c2N)c2ccccc2F)cc1 (configuration not stated)	Mtb FBA inh 52.7 | Mtb FBA inh conf 61.7 | GDH-TPI counter-2 50.5
Nc1nccc(/C=C/c2ccc(Cl)cc2)n1	Mtb FBA inh 30 | Mtb FBA inh conf 84 | GDH-TPI counter-2 49
Cc1onc(-c2ccccc2)c1C(=O)N1CCN(c2ccccc2F)CC1	none
CCOc1ccc(-c2nc(CCl)cs2)cc1OC	Mtb FBA inh 46 | Mtb FBA inh conf 41 | GDH-TPI counter-2 19
CN(C)c1nc(OCc2ccccc2)c2ncc(=O)[nH]c2n1	Mtb FBA inh 31 (no result: DUSP3 inh, 3CLpro inhibitor) | Mtb FBA inh conf inactive | GDH-TPI counter-2 inactive | GDH-TPI DR 4.9
O=c1[nH]c2cc3c(cc2cc1CN(Cc1cccs1)Cc1nnnn1Cc1ccco1)OCCO3	Mtb FBA inh 35.1 | Mtb FBA inh conf 83.6 | GDH-TPI counter-2 77.6
CC(C)C1OC2(C)OC(=N)C1(C#N)C(C#N)(C#N)C2c1ccccc1 (configuration not stated)	Mtb FBA inh 50 | Mtb FBA inh conf 94 | GDH-TPI counter-2 82
O=[N+]([O-])c1ccccc1S(=O)(=O)N1CCN(S(=O)(=O)c2ccc3c(c2)OCCO3)CC1	none (no result: RecA intein inh, DUSP3 inh, CCHFV vOTU inh, 3CLpro inhibitor)
COc1ccc(NC(=O)c2ccc(-c3ccc(OC)cc3)s2)cc1	none
O=C(Nc1ccccc1-c1nnc(SCc2ccccc2Cl)o1)c1ccccc1	none
Cc1cc(=O)oc2cc(OCCc3ccccc3)ccc12	Mtb FBA inh 68.4 | Mtb FBA inh conf inactive | GDH-TPI counter-2 inactive | GDH-TPI DR 2.49
CC(C)(C)c1ccc(S(=O)(=O)N2CCCC(C(=O)NCc3cccs3)C2)cc1 (configuration not stated)	none (no result: RecA intein inh, Mtb FBA inh, DUSP3 inh, GDH-TPI counter-1, 3CLpro inhibitor)
CCN(C(=O)CCS(=O)(=O)c1ccc2c(c1)oc(=O)n2C)c1ccc(OC)cc1	none
CC(COc1ccc(Cl)cc1)CN1CCC(C(O)(c2ccccc2)c2ccccc2)CC1 (configuration not stated)	none (no result: RecA intein inh, Mtb FBA inh, DUSP3 inh, GDH-TPI counter-1, 3CLpro inhibitor)
Cc1cccc(CS(=O)(=O)Cc2ccc(C(=O)NC3CCCCCC3)o2)c1	none
C=CCOc1ccc(/C=C\c2nc(O)c([N+](=O)[O-])c(=O)[nH]2)cc1OC	none (no result: CCHFV vOTU inh)
COc1ccc(C(=O)N2C=Cc3ccccc3C2C(N)=O)cc1 (configuration not stated)	none (no result: RecA intein inh, DUSP3 inh, 3CLpro inhibitor)
Cc1ccc2nc(-c3ccc(C#N)cc3)c(Cc3ccccn3)n2c1	Mtb FBA inh 60.9 (no result: RecA intein inh, DUSP3 inh, GDH-TPI counter-1, 3CLpro inhibitor) | Mtb FBA inh conf 146.5 | GDH-TPI counter-2 93.8
OC(CNCc1ccccc1)COc1ccccc1 (configuration not stated)	none (no result: DUSP3 inh, 3CLpro inhibitor)
COc1ccc(OC)c2c1C(=O)CC2C (configuration not stated)	Mtb FBA inh 48 (no result: RecA intein inh, DUSP3 inh, 3CLpro inhibitor) | Mtb FBA inh conf inactive | GDH-TPI counter-2 inactive
CCC(=O)Nc1ccc(C(=O)CSc2nnc(-c3ccc(O)cc3)n2CC2CCCO2)cc1 (configuration not stated)	none
CCCc1cc(=O)oc2c(C)c(OCc3nn[nH]n3)ccc12	Mtb FBA inh 50.2 | Mtb FBA inh conf inactive | GDH-TPI counter-2 inactive
CCOC(=O)[C@@]12CCC3=C1N(CCC3)C(=O)[C@H](CC(=O)NCCCCc1ccccc1)C2	none (no result: RecA intein inh, Mtb FBA inh, DUSP3 inh, GDH-TPI counter-1, 3CLpro inhibitor)
CC1=C(C#N)C(c2ccc(O)cc2)C2=C(CCCC2=O)N1 (configuration not stated)	none
O=C(NNc1ccccc1)OCc1ccccc1	none (no result: RecA intein inh, DUSP3 inh, 3CLpro inhibitor)
CCOc1ccc(-c2nc(C#N)c(N3CCCCCC3)o2)cc1	Mtb FBA inh 100 | Mtb FBA inh conf 46 | GDH-TPI counter-2 42
Cc1ccc(-n2c(SC/C=C/c3ccccc3)nnc2-c2ccco2)cc1	none (no result: RecA intein inh, Mtb FBA inh, DUSP3 inh, GDH-TPI counter-1, 3CLpro inhibitor)
N#CC1=C(N)Oc2n[nH]c(-c3cccnc3)c2C1c1cc(F)ccc1F (configuration not stated)	none
CCOc1cccc(C(=O)Nc2nc(-c3ccc(S(=O)(=O)N4CCOCC4)cc3)cs2)c1	none
Cc1ccc2c(c1)sc1nc(=O)ccn12	none (no result: RecA intein inh)
NS(=O)(=O)c1ccccc1NC(=S)Nc1ccccc1S(N)(=O)=O	Mtb FBA inh 62.2 | Mtb FBA inh conf active | GDH-TPI counter-2 166.6
COc1cc(NC(=O)CCC(=O)Nc2ccc3nc(N4CCOCC4)cc(C)c3c2)cc(OC)c1OC	Mtb FBA inh 106.2 (no result: RecA intein inh) | Mtb FBA inh conf 40.1 | GDH-TPI counter-2 30.5
COc1ccc2c(C)cc3n[nH]c(=S)n3c2c1	Mtb FBA inh 37.4 | Mtb FBA inh conf 32.9 | GDH-TPI counter-2 21.5
Cc1ccc(CCNC(=O)c2coc3nc4ccccc4nc23)cc1	Mtb FBA inh 57.5 | Mtb FBA inh conf 99.1 | GDH-TPI counter-2 72.2
CCOC(=O)CCc1c(C)c2ccc(OC(C)C(=O)OCC)c(C)c2oc1=O (configuration not stated)	Mtb FBA inh 51.2 (no result: RecA intein inh) | Mtb FBA inh conf 54.6 | GDH-TPI counter-2 44.2
Oc1cccc2cnccc12	none
COC(=O)COc1cc(C)cc2oc(=O)c(CC(=O)OC)c(C)c12	Mtb FBA inh 92.7 | Mtb FBA inh conf 83.8 | GDH-TPI counter-2 66.2
CCCc1cc(=O)oc2cc(C)cc(OC(C)C(=O)NCCCN3CCOCC3)c12 (configuration not stated)	Mtb FBA inh 80 | Mtb FBA inh conf inactive | GDH-TPI counter-2 inactive
CCCOc1ccc(-c2nc(C#N)c(N3CCN(CC)CC3)o2)cc1	Mtb FBA inh 44 | Mtb FBA inh conf active | GDH-TPI counter-2 active
O=C(C[n+]1ccccc1)N/N=C/c1ccc(F)cc1	none
CC1(C)Cc2c(C#N)c(NCC3CCCO3)nc(-c3ccco3)c2CO1 (configuration not stated)	Mtb FBA inh 29.6 | Mtb FBA inh conf active | GDH-TPI counter-2 active
Nc1cc(Cl)ccc1C(=O)OCC(=O)N1CCCCCC1	Mtb FBA inh 60 (no result: RecA intein inh, DUSP3 inh, 3CLpro inhibitor) | Mtb FBA inh conf inactive | GDH-TPI counter-2 inactive
COc1cccc(NC(=O)COC(=O)C2CC3CCCC(C2)C3=O)c1 (configuration not stated)	none (no result: RecA intein inh, DUSP3 inh, 3CLpro inhibitor)
O=C1CCCCCC[C@@H](O)[C@H](O)C[C@H](c2ccccc2)O1	none (no result: RecA intein inh, Mtb FBA inh, DUSP3 inh, GDH-TPI counter-1, 3CLpro inhibitor)
CCC(=NCc1ccccc1)c1c(C(F)(F)F)[nH]n(-c2nc3ccccc3s2)c1=O	none
CCC(C)(C)n1nnnc1C(c1cc2ccc(OC)cc2[nH]c1=O)N1CCCCC1 (configuration not stated)	none
